The panel holds about 83,000 compounds, 20% with a hit somewhere; the sample as a whole holds those more often.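 Percent growth is the endpoint: 0 to 100 indicates growth inhibition (40 means 60% inhibition), 0 means no net growth, and negative values indicate cell death.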 Unmarked numbers belong to inactive results. Active and inactive are the calls of the source. How the source made its calls: active means growth percent below 10; inactive means the rest.
Legend:
Test in all cases: NCI-60 one-dose screen, 48 h (100 = growth as untreated, 0 = no growth, -100 = all killed)
Conditions in all cases: 10 µM unless noted
NCI-H23 lung = tested on: NCI-H23 lung
NCI-H226 lung = tested on: NCI-H226 lung
NCI-H322M lung = tested on: NCI-H322M lung
HOP-62 NSCLC = tested on: HOP-62 NSCLC
NCI-H460 lung = tested on: NCI-H460 lung
HOP-92 NSCLC = tested on: HOP-92 NSCLC
NCI-H522 lung = tested on: NCI-H522 lung
A549/ATCC NSCLC = tested on: A549/ATCC NSCLC
786-0 renal = tested on: 786-0 renal
COLO 205 colon = tested on: COLO 205 colon
DU-145 prostate = tested on: DU-145 prostate
K-562 leukemia = tested on: K-562 leukemia
MALME-3M melanoma = tested on: MALME-3M melanoma
MDA-MB-231 breast = tested on: MDA-MB-231 breast
RXF 393 renal = tested on: RXF 393 renal
SF-268 CNS = tested on: SF-268 CNS
SF-295 CNS = tested on: SF-295 CNS
SF-539 CNS = tested on: SF-539 CNS
UACC-257 melanoma = tested on: UACC-257 melanoma
M14 melanoma = tested on: M14 melanoma

SMILES	growth (NCI-H23 lung) [%]	growth (NCI-H226 lung) [%]	growth (NCI-H322M lung) [%]	growth (HOP-62 NSCLC)	growth (NCI-H460 lung)	growth (HOP-92 NSCLC)	growth (NCI-H522 lung)	growth (A549/ATCC NSCLC)	growth (786-0 renal)	growth (COLO 205 colon)	growth (DU-145 prostate) [%]	growth (K-562 leukemia)	growth (MALME-3M melanoma)	growth (MDA-MB-231 breast)	growth (RXF 393 renal)	growth (SF-268 CNS) [%]	growth (SF-295 CNS)	growth (SF-539 CNS)	growth (UACC-257 melanoma)	growth (M14 melanoma)
CCOC(=O)C/C(=N\Nc1cc(=O)[nH]c2ccc(C)cc12)C(=O)OCC	103	93.3	98	107%	104%	79.8%	99.4%	107%	109%	124%	108	89.4%	98%	96.3%	108%	99.5	105%	103%	105%	106%
CC1(/C=C/c2ccc(-c3ccccc3)cc2)CCn2cnc3ncnc(c32)N1O (stereo not given)	13	17	26.9	19.6%	3.93% (active)	52.3%	26%	15.6%	1.88% (active)	28%	21.4	14.9%	23.3%	53.9%	5.19% (active)	16.6	13.3%	1.19% (active)	10.7%	-2.25% (active)
COc1ccc(Oc2ccc(/C=C/C(=O)c3ccc(OC)c(OC)c3)cc2)cc1	83.7	90.9	86.7	118%	93.9%	83.7%	57.4%	81.8%	103%	91.9%	76.6	66%	92.9%	94.3%	101%	97.1	87%	100%	78.6%	92.9%
O=C1C=CC2(O)OC/C(=C\c3ccccc3)C(O)=C2C1=O (stereo not given)	36.1	81	72.2	5.5% (active)	29.1%	-3.3% (active)	-73.1% (active)	42.2%	-41.3% (active)	36.2%	24.2	5.02% (active)	-37.8% (active)	-22.4% (active)	-64.7% (active)	19.1	74.8%	-38.8% (active)	65.9%	27%
Cc1c2ncccc2nc2[nH]c3ccc(OCCN(C)C)cc3c12	28.1	32.7	13.2	29.3%	5.49% (active)	30.3%	22.9%	5.31% (active)	25.2%	19.1%	22.2	17%	29.3%	30.3%	35.3%	30.8	32%	38.5%	46.1%	19.4%
COc1ccc(/C=C/C(c2cc(OC)c(OC)c(OC)c2)n2cncn2)cc1O (stereo not given)	41.5	62.2	54.7	22.5%	13.3%	48%	13%	40.1%	23.3%	60.6%	21	8.05% (active)	54.4%	45.5%	-16.9% (active)	54.1	1.43% (active)	-4.58% (active)	55.6%	-12.3% (active)
CS(=O)(=O)Nc1cc(-c2ccc3ncnc(Nc4ccc5c(cnn5Cc5ccncc5)c4)c3c2)cnc1Cl	62.2	92	76	43.9%	97.2%	-7.79% (active)	46.4%	86%	66.3%	89.2%	78.9	53.5%	20.8%	43.4%	21.1%	45	84.5%	50.3%	59.4%	56.2%
C=CN(C(=O)N1CCN(c2cc3c(cc2F)c(=O)c(C(=O)O)cn3C2CC2)CC1)c1nc(-c2ccc(Cl)cc2)cs1	67.8	87.9	69.4	69.4%	23.5%	60.1%	64.7%	40.7%	82.8%	84.2%	81.1	47.6%	89.9%	76.4%	53.3%	44.7	58.6%	67%	87.6%	60.2%
COCCn1cc(-c2nc(-c3cc4cccnc4n3C)cs2)c2ccccc21	39.4	60.9	41.6	52.5%	19.9%	44.1%	-6.38% (active)	28.9%	56.7%	11.9%	66.8	20%	70.7%	37.1%	70.7%	58.9	36.5%	60.6%	49%	24.3%
CC/C(=C(\c1ccc(Cl)cc1)c1ccc(OCCN2CCCCC2)cc1)c1ccc(O)cc1	47.6	78.6	70.1	-9.16% (active)	-34.5% (active)	49.9%	58.1%	32.5%	-54.9% (active)	-73.5% (active)	39.7	-28.4% (active)	-38.1% (active)	26.5%	-6.93% (active)	53	54.6%	50%	-22.1% (active)	-55.5% (active)
C=CCn1cc(-c2nc3ccccc3s2)c2cc(-c3ccc4c5c(cccc35)C(=O)N(CCO)C4=O)ccc21	99.7	90.3	98.8	90.6%	98.1%	78.7%	88.7%	95%	97.6%	116%	107	90.8%	119%	85.2%	100%	90.5	91.2%	104%	107%	106%
COc1ccc(C(=O)C/C(=C\c2ccc(O)c(OC)c2)C(=O)NN)cc1	68.9	91.7	82	67.4%	43.6%	69.5%	52.1%	80%	112%	106%	101	47.2%	93.4%	65.4%	107%	92.4	102%	80.8%	81.5%	91.5%
CN(C)Cc1ccc(NC(=O)c2cncc(C#Cc3cnc(N)c4ncccc34)c2)cc1C(F)(F)F	42.1	76.7	97	79.8%	13.3%	73.9%	94.6%	-15.4% (active)	-73.4% (active)	44.6%	64.1	-26.1% (active)	-6.72% (active)	-68.6% (active)	-49.1% (active)	55.9	76.4%	58.4%	36.9%	-54.7% (active)
O=C1O[C@@H](c2ccccc2Cl)[C@@H]2c3cc4c(cc3CCN12)OCO4	103	93.7	89.3	96.2%	101%	92.5%	81.9%	86.3%	97.9%	110%	105	87.5%	101%	97.2%	111%	93.2	102%	107%	90.7%	105%
Brc1ccc(Nc2nc(Nc3cnc4ccccc4c3)c3[nH]cnc3n2)cc1	76	64.1	105	64.6%	65%	26%	54.2%	79.6%	49.4%	90.4%	81.3	79.7%	105%	53.8%	75.8%	76.6	84.7%	87.4%	90.3%	84.8%
Nc1nc(N)c2c(n1)NC(c1cccc(Nc3ccnc4cc(C(F)(F)F)ccc34)c1)CC(c1ccc3c(c1)OCO3)=N2 (stereo not given)	82.4	97.7	96.2	65.7%	58.8%	54.4%	42.2%	60.3%	72.6%	66.2%	86.9	16.1%	72.5%	86.1%	52.2%	68.2	80%	95.4%	77.7%	67.3%

From PubChem BioAssay (NCI)
